This note sets out measurements from PubChem BioAssay (NCATS).

Inconclusive results are not listed. A number with no mark means an inactive call. Calls of active or inactive are those of the source. The call rests on the fitted dose curve; in most records, active means well fitted inhibition curve with a large enough effect; inconclusive means small, poorly fitted or top-dose-only effect; inactive means no such curve, though single readings can be large or run the other way. *1 amine or outer side, *2 acyl side, *3 side chain or, on linkers, in order; H or OH if unused. Where a SMILES comes first, the peptide text is derived from it. [ ]: non-standard residue; d: D form. X4 = CC(C)=CCc1cc(C(O)C(N[*:1])C(=O)[*:2])ccc1O
On the % scale 0 is the no-effect control and ±100 the full control effect; potency means the concentration at half of the fitted maximal effect.

The assay in a line: Primary qHTS for inhibitors of nuclear receptor binding SET domain protein 2 (NSD2) in an RCH-ACV wild type WT cells (2C) (AID 1645877). Further: nearly all actives have a fitted effect of over 70% in size. The settings on record: RCH-ACV (leukaemia line) NSD2 WT (2C) viability, CellTiter-Glo, 72 h; series mostly up to 44.9 µM; activity change, negative = cell killing: at the top concentration. Background: In qHTS, concentration-response curves come from the screen itself.
In the case of `COc1ccc(C(=O)n2c(C)c(Cc3cccc(O[C@@H](C)C(=O)O)c3)c3cc(OC(F)(F)F)ccc32)cc1`, the “activity change, negative = cell killing” value is -20.2%.

Turning to `CC1CC[C@]2(C(=O)O)CC[C@]3(C(=O)O)C(=CCC4[C@@]5(C)CC[C@H](OC6OC(C)C(O)C(OC7OC(CO)C(O)C(O)C7O)C6O)C(C)(C)C5CC[C@]43C)C2C1C` (stereo not given in full), the “activity change, negative = cell killing” value is -4.31% [at 17.3 µM].

In the case of `CC(=O)C1=C(C)N(c2cccc(C(F)(F)F)c2)C(=O)N[C@H]1c1ccc(C#N)nc1`, the activity change, negative = cell killing was -17.1% [at 9.23 µM].

Consider `Cc1ccc(NC(=O)c2ccc(CN3CC[C@H](N(C)C)C3)c(C(F)(F)F)c2)cc1Nc1nccc(-c2cncnc2)n1`, for which the Potency is 7.23 µM (active).

Regarding `C=CC(=O)N1CCN(C(=O)CNc2cc(I)c(Cl)cc2O)CC1`, the Potency is 5.15 µM (active).

In the case of `COC(=O)/C=C/C12COC(C)(C)C1C(O)C(OC(C)=O)C1(C)C2CCC2(C)C(c3ccoc3)OC(=O)C3OC321` (stereo not given), the “activity change, negative = cell killing” value was 0.208% [at 17.3 µM].

Take `CC(C)c1ccc2c(c1)C(=O)CC1[C@@](C)(C(=O)O)CCC[C@]21C` (stereo not given in full): the “activity change, negative = cell killing” value was -17.7%.

Take `O=C1OCc2cc3cccc(O[C@@H]4O[C@H](CO)[C@@H](O)[C@H](O)[C@H]4O)c3c(O)c21`: the compound was called inactive.

On to `CC1COC2(OC3CC4C5CC(O[C@@H]6O[C@H](C)[C@@H](O[C@@H]7O[C@@H](C)[C@H](O)[C@@H](O)[C@H]7O)[C@H](O)[C@H]6O)C6CC(O)CCC6(C)C5CCC4(C)C3C2C)C(O)C1` (stereo not given in full), for which the “outcome” value is “inactive [at 17.3 µM]”.

Take `C[C@H](C/C=C/C(C)(C)O)[C@H]1CC[C@@]2(C)[C@@H]3[C@@H](O[C@@H]4O[C@H](CO)[C@@H](O)[C@H](O)[C@H]4O)C=C4C(CC[C@H](O)C4(C)C)[C@]3(C=O)CC[C@]12C` (stereo not given in full): the “activity change, negative = cell killing” value is -23.7% [at 17.3 µM].

Consider `COc1cc(O)c2c(c1)C1=CC(O)C(O)CC1(C)OC2=O` (stereo not given), for which the “activity change, negative = cell killing” value was -17.1%.

Take `O=C(OC[C@H]1O[C@H](O[C@]2(CO)O[C@H](CO)[C@@H](O)[C@@H]2O)[C@H](O)[C@@H](O)[C@@H]1O)c1ccccc1`: the “outcome” value was “inactive [at 17.3 µM]”.

With `CC(C)=CCc1cc(C(O)C2NC(=O)CNC(=O)C(Cc3c[nH]c4ccccc34)NC(=O)C3CCCN3C(=O)CNC(=O)C(C(C)C)NC(=O)CNC2=O)ccc1O` (stereo not given) (cyclo(G[X4]GVGPW); configuration not given here), the activity change, negative = cell killing is -18.5% [at 9.23 µM].

On to `CCCC(=O)NCCc1csc(-c2ccc(Cl)cc2)n1`, for which the Potency is 18.3 µM (active).

For the compound `C[C@@H]1O[C@@H](O[C@H]2[C@H](O[C@H]3[C@H](O)[C@@H](C(=O)O)O[C@@H](O[C@H]4CC[C@@]5(C)C(CC[C@]6(C)C5CC[C@]57OC[C@@]8(CCC(C)(C)CC85)[C@H](O)C[C@]76C)C4(C)C)[C@@H]3O[C@@H]3O[C@H](CO)[C@@H](O[C@@H]4OC[C@@H](O)[C@H](O)[C@H]4O)[C@H](O)[C@H]3O)O[C@H](CO)[C@H](O)[C@@H]2O)[C@H](O)[C@H](O)[C@H]1O` (stereo not given in full), the activity change, negative = cell killing is -1.94% [at 9.23 µM].
